Experimental data: the supplement of paper PMC3334620
Over roughly 33,000 sequences, “E-score (-0.5 to 0.5)” has its median near -0.054; the highest 2% begin near 0.35. The entries come from a sample that favours the highest values as a whole.

Target: T1, Stb5 (UniProt P38699)
T1 sequence: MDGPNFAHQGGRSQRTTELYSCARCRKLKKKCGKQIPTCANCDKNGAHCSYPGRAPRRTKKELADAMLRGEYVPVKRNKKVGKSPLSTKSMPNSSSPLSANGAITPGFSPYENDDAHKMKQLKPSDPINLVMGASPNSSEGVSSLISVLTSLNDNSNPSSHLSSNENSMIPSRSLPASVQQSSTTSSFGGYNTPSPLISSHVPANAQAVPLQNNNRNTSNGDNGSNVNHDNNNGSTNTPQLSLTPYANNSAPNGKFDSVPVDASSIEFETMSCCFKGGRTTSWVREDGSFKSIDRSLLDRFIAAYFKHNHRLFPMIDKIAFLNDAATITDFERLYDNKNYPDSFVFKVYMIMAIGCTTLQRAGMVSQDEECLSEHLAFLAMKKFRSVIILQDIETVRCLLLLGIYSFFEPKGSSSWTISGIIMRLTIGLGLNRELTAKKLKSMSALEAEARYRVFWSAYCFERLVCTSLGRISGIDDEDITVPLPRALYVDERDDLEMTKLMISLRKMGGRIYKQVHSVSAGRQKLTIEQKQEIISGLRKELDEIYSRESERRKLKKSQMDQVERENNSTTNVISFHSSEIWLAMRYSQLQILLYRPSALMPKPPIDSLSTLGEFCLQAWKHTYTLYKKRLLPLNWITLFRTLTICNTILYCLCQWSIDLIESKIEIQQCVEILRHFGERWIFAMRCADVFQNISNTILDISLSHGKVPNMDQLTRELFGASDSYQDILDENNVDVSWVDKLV
Experiment: PBM E-score (8-mer binding enrichment) (E-score (-0.5 to 0.5)); higher = stronger / more preferred TF binding
Conditions: protein concentration: 200 nM; construct: GST-full length
Method: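 Universal 'all 10-mer' protein binding microarrays (Agilent AMADID 015681) probed with GST-tagged S. cerevisiae TFs (full-length or DBD) made by in vitro transcription/translation (PURExpress), about 100-200 nM. Bound TF was detected with fluorescent anti-GST. Each ungapped 8-mer (which stands for itself and its reverse complement) is scored by the PBM enrichment score (E-score), a modified Wilcoxon-Mann-Whitney statistic from -0.5 to +0.5, computed with the Universal PBM Analysis Suite. Scale: above 0.35 generally sequence-specific binding.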

Sequence | PBM E-score
ACGCCGGC | 0.389
GCTAGTCC | 0.0729
ACCATCCA | -0.118
AAGGCCTT | -0.163
CTAAGGCA | -0.101
GGGTAATA | 0.143
GGCGGTAA | 0.385
CGGAGACA | 0.398
GAGTCCGA | 0.286
AGTGTTTA | -0.0504
ACCACCTA | -0.134
ACATAGAA | -0.0458
CGGAGGTA | 0.434
AGGCAATA | -0.0408
ATGTCCGC | 0.443
CATTCCCG | 0.203
CGCCGGCA | 0.354
CGGCCGCA | 0.235
CCCGATGA | 0.226
AGCACTTA | -0.0929
ACCAGCGA | 0.0766
CGCATCTC | -0.00684
CTAAGAAC | 0.00444
GAACCGGC | 0.213
AGGAATTA | -0.00087

Sequence | PBM E-score
CGGACAAC | 0.144
AGGTCCAG | -0.156
CGGTAATA | 0.457
CGCCGCCC | 0.352
CGCTATTA | 0.357
TGACGCAA | -0.174
AGCTCCCC | -0.226
GGGGGCTA | 0.0408
TCCAGAGA | -0.208
AATCACTA | -0.155
CATGTGCC | -0.177
CCGCTACG | 0.355
AGCGATGC | -0.112
ATTTATTG | -0.0662
AAATGAGA | -0.261
CCGCCCGG | 0.344
AACCCGAC | 0.347
AGCCCGAT | 0.328
TACCGGTA | 0.36
AGTACCCG | 0.0305
TATCCCGA | 0.18
CTGGACTC | -0.169
GGGCCGAA | 0.175
ATAGAATA | -0.0414
AAGCGCCA | -0.0397

Sequence | PBM E-score
AACCCCTT | 0.0178
AACAGCGG | 0.366
AGACTTAA | -0.288
AACCGCAA | 0.12
GCCCCGCA | 0.262
GTAAGATA | 0.0697
AACCCTGG | -0.284
CGGTGAAC | 0.177
GAGCGGAA | 0.308
GGTCGGCA | 0.375
AGTGCTAA | -0.043
GCCGCACA | 0.206
ATACTCCG | 0.371
GCATAAGC | 0.0731
CGGGTCTA | 0.412
AGGTCCGC | 0.425
ACTCCGAC | 0.425
AAGACCGT | 0.382
ACCCCTGA | -0.108
CCACACGC | -0.0412
AACCCCAA | -0.0237
CTAAAGCC | 0.228
AAACTTGT | -0.145
CCAATGCG | -0.208
AGCACCTG | -0.14

Sequence | PBM E-score
CAGCCGCC | 0.0327
GGGTGTCA | -0.073
GGTATTAC | 0.386
AAAGATCG | -0.0774
CGGCGCGA | 0.373
CTTATCAA | -0.125
AGGTGGTA | 0.165
CGATAACC | 0.16
AATTCTCG | -0.186
CGGTGTTC | 0.399
CTAGTACC | 0.226
ACCGCCAG | 0.368
TAAATGCA | -0.18
CCGACAAG | 0.266
ACGCCGCT | 0.383
AGTCTGGG | -0.291
AGGTTATA | -0.0254
CCGACCCA | 0.369
CAGTTCCG | 0.0961
CCGAAGCG | 0.225
ACGGGGTC | 0.362
ATTCGCGG | 0.171
GTCGGACA | 0.385
CTCCCCGC | 0.248
GCCGCCAA | 0.24

Sequence | PBM E-score
GTTCATCA | -0.136
ACGCCGGA | 0.343
CAACGAAC | 0.079
CCAGCGCG | -0.0713
GTTTCTAA | 0.0616
ATCCGGAC | 0.258
ACGCGGAC | 0.241
AACAGCGA | 0.235
GCGGTGAC | 0.358
CGCGGACA | 0.315
ATAAACCA | -0.078
ACGCTGGC | -0.0211
AGCTCCGG | 0.362
AAATACCG | 0.432
CGCCTCGA | 0.0565
GTCCACAC | 0.162
CAACCCCG | 0.371
AGCGAGTC | -0.132
AAACCCGG | 0.395
CCCACCGG | 0.303
CCGACCGA | 0.314
GTCCCATA | -0.0984
CTCGGAGA | 0.136
ACGTCGGC | 0.27
ATCTCCCC | 0.0718

Sequence | PBM E-score
GGGCAGTA | -0.0652
AGTCAAAA | -0.00563
ACACCGTA | 0.346
TCCGCCGA | 0.346
ATTACCGA | 0.38
AGCGCCGA | 0.342
ACTGTTAC | -0.163
AACTCTAG | -0.33
CGCGGTCC | 0.356
AAGCGCCT | 0.0194
ACCCTAGG | -0.165
AGCCCCGC | 0.421
ATCCAAAT | -0.103
ATGTCCCG | 0.219
AGGGTCTA | -0.0622
AGATCAAG | -0.211
ACCGCCTA | 0.206
AATAAGCA | -0.0559
AGTCGGTC | 0.259
CGCAGACA | -0.0673
GACGGACC | 0.316
ACTCTACG | -0.241
CACGTCAG | -0.163
CTCAATCA | -0.00421
TAGAACAA | -0.15

Sequence | PBM E-score
CCCTCCGG | 0.122
CCCAAGGA | -0.0196
GCATGAGC | -0.0601
AAAGTTTG | -0.169
AGACGGAC | 0.331
AGTCCGTC | 0.389
AAACAGAC | -0.131
ATAGCCGG | 0.373
GATCGGAA | 0.133
ACCCCCCA | -0.204
GCACTCTA | -0.0909
CGGTCCGA | 0.389
AAAAGCCT | -0.122
ACCACCGT | 0.354
ACTACCGC | 0.329
GACCGCGA | 0.31
ATAAGTCG | 0.15
CCTCCTAG | -0.267
GGTTGGAC | -0.0385
AACCGATG | 0.143
AACGAGGG | -0.19
CGGCAATA | 0.454
AGCGCAGA | -0.0263
ACACGGCC | 0.116
ACGTTGAA | -0.0556
